The whole screen tested about 11,000 compounds, of which about 310 (2.8%) were called active. Rule as the data show it: active = activity change below about -85%; inactive = the rest. Many of the other results were omitted from the sample, so actives are more common in it than they were.
These molecules were tested on intestinal alkaline phosphatase [Mus musculus] (assay: mouse intestinal phosphatase enzyme activation – biochemical, luminescence, single concentration, confirmation (AID 434970)). Conditions: purified mouse IAP, CDP-Star luminescence, 30 min, at 10 µM; activation factor: measured here: IAP activation factor, stronger effect = higher value; activity change, negative = activation: stronger effect = lower value.

Compound	activation factor	activity change, negative = activation
COc1ccccc1NS(=O)(=O)c1cccc(NC(=O)Nc2ccc(Cl)cc2)c1	1.92	-92.2% (active)
COc1ccc(OC)c(NC2=NC3(CCCCC3)N=C(N)N2)c1	1.17	-16.5% (inactive)
COc1ccccc1C(=O)N1CCN=C1SC	0.943	5.75% (inactive)
CSc1cccc(NC(=O)C2CCN(S(=O)(=O)c3ccc(F)cc3)CC2)c1	1.98	-97.7% (active)
Cc1ccc2oc(-c3ccc(NC(=O)c4ccc5c(c4)OCO5)cc3)nc2c1	0.944	5.6% (inactive)
CC(C)C(=O)Nc1ncc(C(F)(F)F)cc1Cl	1.02	-2.1% (inactive)
C#CCOCCOCCOCCNc1nc(N2CCN(C(=O)CCCCCCCCCCNC(=O)[C@H]([C@@H](C)CC)n3cc(CCCCN=C(N)N)nn3)CC2)nc(N2CCN(C(=O)CCCCCCCCCCNC(=O)[C@@H]([C@H](C)O)n3cc(C)nn3)CC2)n1	14.6	-1360% (active)
Cc1ccc(C(=O)O)cc1S(=O)(=O)N1CCSCC1	0.916	8.35% (inactive)
COc1ccccc1-c1nnc(SCCN2CCOCC2)n1-c1ccc(C)cc1	0.947	5.3% (inactive)
C[C@H](CO)N1C[C@H](C)[C@@H](CN(C)S(=O)(=O)c2ccc(F)cc2)Oc2ccc(NC(=O)NC3CCCCC3)cc2C1=O	2.2	-120% (active)
CCN(C1CCCCC1)S(=O)(=O)c1cc(C)ccc1OC	1.04	-4.35% (inactive)
S=C(Nc1ccc(Cl)cc1)NC1CC2CCC(C1)N2Cc1ccccc1 (stereo unspecified)	1.64	-64% (inactive)
Cc1ccc(NC(=O)CN(C)C(=O)CCCN2C(=O)c3ccccc3C2=O)cc1	1.04	-3.95% (inactive)
O=C(Nc1ccccc1)Nc1nc(-c2ccc(F)cc2)cs1	1.62	-62.5% (inactive)
COc1cc(=O)n(C)c2cc(N(C)C)ccc12	0.917	8.35% (inactive)
CCCCCOc1ccc(C(=O)CCC(=O)NNC(=O)c2ccncc2)cc1	3.52	-252% (active)
C[C@H](CO)N1C[C@H](C)[C@@H](CN(C)S(=O)(=O)c2ccc(F)cc2)Oc2ccc(NC(=O)Nc3ccccc3)cc2C1=O	1.91	-91.2% (inactive)
COCCN(C(=O)C(F)(F)F)C(C(=O)NC1CCCCC1)c1ccco1 (stereo unspecified)	0.978	2.15% (inactive)
COc1ccc(CN2C3CCCC2CC(NC(=O)Nc2ccccc2)C3)cc1 (stereo unspecified)	4.65	-365% (active)
COc1ccc(S(=O)(=O)N2CCC(C(=O)Nc3cccc(Cl)c3)CC2)cc1OC	1.62	-61.7% (inactive)
CCn1nc(C)c(CN2CCC(C(=O)Nc3cccc(-c4cccc(Cl)c4)c3)CC2)c1C	4.74	-374% (active)
O=C(Nc1ccccc1)Nc1cccc(C(F)(F)F)c1	1.82	-82.1% (inactive)
Cc1ccc(NC(=S)NCCSc2ccc(Cl)cc2)cc1	1.45	-45.4% (inactive)
O=C(NCCNS(=O)(=O)c1ccccc1)c1cc(OCC(F)(F)F)ccc1OCC(F)(F)F	1.09	-9.5% (inactive)

Compound	activation factor	activity change, negative = activation
Cc1cc(NC(=O)CCC(=O)N(Cc2ccco2)C(C)(C)C(=O)NC2CCCCC2)no1	1.05	-5.25% (inactive)
C#CCOCCOCCOCCNc1nc(N2CCN(C(=O)CCCCCCCCCCNC(=O)[C@H](CCCCN)n3cc(CCO)nn3)CC2)nc(N2CCN(C(=O)CCCCCCCCCCNC(=O)[C@H](CCCN=C(N)N)n3cc(C[C@@H](C)CC)nn3)CC2)n1	3.04	-204% (active)
COc1ccc(NC(=O)N(C)C[C@H]2Oc3ccc(NC(=O)NC4CCCCC4)cc3C(=O)N([C@H](C)CO)C[C@@H]2C)cc1	1.61	-60.9% (inactive)
CCN(CC)C(=O)[C@H]1CC(CC(=O)NC/C=C(\C)CCC=C(C)C)C(=O)N2CCc3c([nH]c4ccc(OC)cc34)[C@]12C (stereo partly specified)	1.25	-24.9% (inactive)
CC(C)(C)c1n[nH]c(=S)n(N)c1=O	1.04	-4.25% (inactive)
COCCNC(=O)CN(C)S(=O)(=O)c1ccc2c(c1)OCCO2	0.928	7.15% (inactive)
CCSc1nnc(NC(=O)CCNS(=O)(=O)c2cc(Br)cnc2N)s1	0.825	17.4% (inactive)
COc1ccccc1CC(=O)N(CCC#N)CCC#N	0.913	8.65% (inactive)
COc1ccc(CCNc2nc(-c3ccco3)cc(C(F)(F)F)n2)cc1OC	0.889	11.2% (inactive)
CCOC(=O)c1ccc(NC(=O)NCc2ccc(OC)cc2)cc1	1.49	-49% (inactive)
O=C(Nc1cccn(Cc2ccccc2)c1=O)NC1CCCCC1	0.945	5.5% (inactive)
CCCCCCCCCCCC(=O)NC(C(=O)OCC)C(O)c1cccc([N+](=O)[O-])c1 (stereo unspecified)	1.03	-2.65% (inactive)
CSc1cccc(NC(=O)NCc2cccc(CNC(=O)Nc3cccc(SC)c3)c2)c1	1.62	-61.9% (inactive)
CCCN1Cc2cc(OC)ccc2-c2ccccc2S1(=O)=O	1.13	-13.1% (inactive)
FC(F)Sc1ccc(NC(=S)NC2CCCCC2)cc1	1.25	-24.7% (inactive)
Cc1ccc(CN2CCC(C(=O)Nc3cccc(-c4cccc(F)c4)c3)CC2)o1	1.48	-48.2% (inactive)
N#C/C(=C/c1ccco1)C(N)=S	0.434	56.5% (inactive)
O=C(CN1C(=O)C2CC=CCC2C1=O)Nc1ccc(S(=O)(=O)NC2=NCCCCC2)cc1 (stereo unspecified)	0.903	9.65% (inactive)
CC1CCCC(NC(=S)Nc2ccc(SC(F)F)cc2)C1C (stereo unspecified)	2.09	-109% (active)
COc1ccc(NS(=O)(=O)c2ccc(OC)c(OC)c2)cc1OC	0.945	5.5% (inactive)
Fc1ccccc1CNC(=S)Nc1ccc(Cl)cc1	1.38	-38.1% (inactive)
O=C(Nc1cccc(F)c1)C1CC(=O)N(c2ccc(Cl)cc2)C1 (stereo unspecified)	1.07	-7.45% (inactive)
COc1cc2c3c(c1)C1(C(=O)N3C(C)(C)C=C2C)C(C#N)=C(N)Oc2cc(O)ccc21 (stereo unspecified)	1	-0.3% (inactive)
O=C(Nc1ccccc1)Nc1cccc(Cl)c1	2.11	-111% (active)

Compound	activation factor	activity change, negative = activation
Cc1csc(NC(=O)Nc2ccc(Cl)cc2)n1	1.11	-11.1% (inactive)
Cc1csc(SCc2ccccc2C(=O)O)n1	0.948	5.2% (inactive)
O=C(Nc1cccc(Cl)c1)N1CCCC1	1.09	-8.6% (inactive)
CC[C@H](C)Cc1cn([C@@H](CCCCNC(=O)OC(C)(C)C)C(=O)NCCCCCCCCCCC(=O)N2CCN(C(=O)OC(C)(C)C)CC2)nn1	1.57	-56.9% (inactive)
Cc1cccc(NC(=O)C2CC(=O)n3cnnc3S2)c1 (stereo unspecified)	0.843	15.8% (inactive)
COc1ccc(C(=O)NNC(=S)NC(=O)c2cc(-c3ccccc3)nc3ccccc23)cc1	0.848	15.2% (inactive)
Cc1onc(-c2ccccc2)c1CNC(=O)Nc1ccc(C(F)(F)F)cc1	1.99	-99.1% (active)
CCOCCCNC(=O)c1ccccc1SCC	1.04	-4% (inactive)
CC(C)N(C(=O)[C@H]1C[C@H](CC(=O)NCCc2ccccn2)C(=O)N2CCc3c([nH]c4cc(-c5ccco5)ccc34)[C@]12C)C(C)C	1.14	-14.4% (inactive)
Cc1cc(C)cc(NC(=O)NCc2c(-c3ccccc3)noc2C)c1	2.73	-173% (active)
CCn1nnnc1SCC(=O)Nc1ccc2c(c1)OCO2	0.992	0.8% (inactive)
Cc1cccc(NC(=O)NC2CCCc3ccccc32)c1 (stereo unspecified)	3.36	-236% (active)
CCOC(=O)c1c(-c2ccccc2)csc1NC(=O)COc1ccc2c(C)cc(=O)oc2c1	0.967	3.3% (inactive)
O/N=C1/CC/C(=N\O)c2nn(-c3ccccc3)nc21	0.893	10.7% (inactive)
CC(Sc1nnc(-c2ccco2)o1)C(=O)Nc1ccc(OC(F)F)cc1 (stereo unspecified)	0.893	10.7% (inactive)
COc1ccc(C2CC(c3ccccc3Br)=NN2c2ccc(S(N)(=O)=O)cc2)cc1 (stereo unspecified)	1.27	-26.8% (inactive)
O=S1(=O)CC(O)C(Nc2ccccc2)C1 (stereo unspecified)	0.942	5.85% (inactive)
COc1ccc2[nH]c(=O)c(CN(C(C)=O)c3cccc(C)c3)cc2c1	0.991	0.9% (inactive)
O=C(Nc1cccc(Cl)c1)NC1(C(=O)NCc2cccs2)CCCCC1	1.62	-61.7% (inactive)
CCN(CC)c1ccc(NC(=O)c2cccc(OC)c2)c(C)c1	0.97	3.05% (inactive)
COc1cc(-c2noc(CCC(N)=O)n2)cc(OC)c1OC	0.884	11.6% (inactive)
Cc1ccc(NC(=O)NCC2CCN(Cc3cccc(Cl)c3)CC2)cc1Cl	1.87	-87.3% (active)
CSc1nc(Oc2ccc(=O)n(C)n2)nc(N(C)C)n1	1.07	-6.65% (inactive)
O=C(Nc1cccc(-c2cccc(Cl)c2)c1)C1CCN(Cc2ccon2)CC1	1.73	-73.1% (active)

Compound	activation factor	activity change, negative = activation
O=C(Cn1cc(C(=O)C2CC2)c2ccccc21)NCC1CCCO1 (stereo unspecified)	0.944	5.6% (inactive)
COc1cc(C(=O)NC2CC3CCCC(C2)N3CC(=O)Nc2ccccc2)cc(OC)c1OC (stereo unspecified)	1.07	-6.8% (inactive)
FC(F)(F)c1ccc(NC(=S)NCc2ccccc2)cc1	1.41	-41% (inactive)
COC(=O)c1ccc(CNC(=O)Cn2cnc3c(NCc4ccccc4)ncnc32)cc1	0.989	1.05% (inactive)
Cc1ccc(C)c(N(C(=O)CCC(=O)Nc2cc(C)on2)C(C(=O)NC2CCCC2)c2ccco2)c1 (stereo unspecified)	0.998	0.2% (inactive)
Cc1ccc(C(=O)NC(Cc2ccc(C(C)(C)C)cc2)C(=O)O)cc1 (stereo unspecified)	1.03	-3.5% (inactive)
Cc1sc2nc(SCC(=O)Nc3c(C)n(C)n(-c4ccccc4)c3=O)n(C)c(=O)c2c1C	0.771	22.9% (inactive)
Cn1cccc1C(=O)OCC(=O)Nc1ccc2c(c1)CCC2	1.05	-5.05% (inactive)
COC(=O)C(NC(=O)CCc1c(C)nc2ncnn2c1C)C(C)C (stereo unspecified)	0.949	5.15% (inactive)
Cc1nn(C)cc1CNC(=O)Nc1ccc(Cl)cc1	1.32	-31.6% (inactive)
NC(=O)c1c(NC(=O)CSc2nnc(-c3ccco3)n2-c2ccccc2)sc2c1CCC2	0.759	24.1% (inactive)
COc1ccc(N2CCN(CCCNC(=O)Nc3ccccc3)CC2)cc1	1.16	-16.2% (inactive)
CN1CCN(C(CNS(=O)(=O)c2ccc(F)cc2)c2cccnc2)CC1 (stereo unspecified)	1.1	-10.1% (inactive)
COc1cccc(NC(=O)Nc2ccc3c(c2)N(C)C(=O)CS3)c1	0.986	1.5% (inactive)
CCCCC(=O)Nc1ccc(NC(=O)c2cccnc2)cn1	1.06	-5.55% (inactive)
COc1cc(NC(=O)NCC2CCN(Cc3ccccc3Cl)CC2)cc(OC)c1OC	2.47	-148% (active)
O=C(c1cc(NC(=O)C23CC4CC(CC(C4)C2)C3)cc(NC(=O)C23CC4CC(CC(C4)C2)C3)c1)N1CCCCC1	2.06	-106% (active)
O=C(CC1CCCC1)Nc1nnc(C2CC2)s1	0.933	6.65% (inactive)
CCCCCCNC(=O)N[C@@H](C(=O)NCCC[C@H]1CN2C(=NC[C@@H]2Cc2ccccc2)N1CCc1cccc(OC)c1)C(C)C	3.11	-211% (active)
CCOC(=O)C1=CN(Cc2cccc(-c3ccc4c(c3)OCO4)c2)S(=O)(=O)N(C)C1C (stereo unspecified)	1	-0.3% (inactive)
Cc1noc(C)c1S(=O)(=O)N(C)C[C@H]1Oc2ccc(NC(=O)NC3CCCCC3)cc2C(=O)N([C@H](C)CO)C[C@@H]1C	1.82	-81.5% (inactive)

— PubChem BioAssay AID434970 (Sanford-Burnham Center for Chemical Genomics, 2010)
